The list is not random: actives were taken first. Their share in the collection is about 18%.
IL1B secr inh: qHTS for Inhibitors of Inflammasome Signaling: IL-1-beta AlphaLISA Primary Screen | AID 743279, 2014 | activity change, % at 57.5 µM | 360,000 tested, 4.7% active | THP-1 LPS/ATP IL-1B secretion, AlphaLISA, 16 h; active compounds read low; in the data active = activity change below about -50%; inconclusive = mostly about -30% to -49%; note: % is set by controls: 0 for no effect and ±100 for the full control effect
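THP-1 cells pretreated 1 hr with compounds (up to 57.5 uM final), then stimulated with LPS (250 ng/mL final) plus ATP (1.25 mM final); secreted IL-1B measured by AlphaLISA after 16 hr, decreased signal indicating inhibition.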
TDP1 cell CPT: qHTS for Inhibitors of human tyrosyl-DNA phosphodiesterase 1 (TDP1): qHTS in cells in presence of CPT; chicken DT40 Tdp1-/-;hTDP1 cells + 20 nM CPT, ATP luminescence, 48 h; Potency, µM (titrated, usually from 46.2 µM), for inactives: at the highest dose activity change, negative = growth inhibition, most hits filed as inhibitors; 420,000 tested, 12% active; AID 686979, 2013; note: potency is the fitted concentration of half-maximal effect; % is set by controls: 0 for no effect and ±100 for the full control effect; nearly all actives have a fitted effect of over 55% in size
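Chicken DT40 Tdp1-/- cells complemented with human TDP1, 400 cells/well, exposed to compounds plus 20 nM camptothecin for at least 48 h at 37 C; viability read as ATP content by CellTiter-Glo luminescence.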
TDP1 cell noCPT: qHTS for Inhibitors of human tyrosyl-DNA phosphodiesterase 1 (TDP1): qHTS in cells in absence of CPT; DT40 Tdp1-/- hTDP1 cells, no CPT, ATP luminescence, 48 h; Potency, µM (highest dose often 46.2 µM), for inactives: at the top dose activity change, negative = growth inhibition, actives largely listed as inhibitors; 420,000 tested, 15% active; AID 686978, 2013; note: potency is the fitted concentration of half-maximal effect; % is set by controls: 0 for no effect and ±100 for the full control effect; nearly all actives have a fitted effect of over 55% in size
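Growth of hTDP1-complemented DT40 Tdp1-knockout cells is measured by ATP luminescence after at least 48 hr compound exposure at 37 °C, with DMSO substituting for the 20 nM CPT used in the parallel screen.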
TDP1 inh: qHTS Assay for Inhibitors of Tyrosyl-DNA Phosphodiesterase (TDP1); Tyrosyl-DNA phosphodiesterase 1 (Homo sapiens), Q9NUW8; recombinant TDP1, AlphaScreen DNA substrate cleavage; Potency, µM (titrated, usually from 130 µM), for inactives: at the top dose activity change, negative = inhibition, most hits filed as inhibitors; 350,000 tested, 0.28% active; AID 485290, 2010; note: potency is the fitted concentration of half-maximal effect; % is set by controls: 0 for no effect and ±100 for the full control effect; nearly all actives have a fitted effect of over 40% in size
Target sequence (Q9NUW8 whole entry, looked up): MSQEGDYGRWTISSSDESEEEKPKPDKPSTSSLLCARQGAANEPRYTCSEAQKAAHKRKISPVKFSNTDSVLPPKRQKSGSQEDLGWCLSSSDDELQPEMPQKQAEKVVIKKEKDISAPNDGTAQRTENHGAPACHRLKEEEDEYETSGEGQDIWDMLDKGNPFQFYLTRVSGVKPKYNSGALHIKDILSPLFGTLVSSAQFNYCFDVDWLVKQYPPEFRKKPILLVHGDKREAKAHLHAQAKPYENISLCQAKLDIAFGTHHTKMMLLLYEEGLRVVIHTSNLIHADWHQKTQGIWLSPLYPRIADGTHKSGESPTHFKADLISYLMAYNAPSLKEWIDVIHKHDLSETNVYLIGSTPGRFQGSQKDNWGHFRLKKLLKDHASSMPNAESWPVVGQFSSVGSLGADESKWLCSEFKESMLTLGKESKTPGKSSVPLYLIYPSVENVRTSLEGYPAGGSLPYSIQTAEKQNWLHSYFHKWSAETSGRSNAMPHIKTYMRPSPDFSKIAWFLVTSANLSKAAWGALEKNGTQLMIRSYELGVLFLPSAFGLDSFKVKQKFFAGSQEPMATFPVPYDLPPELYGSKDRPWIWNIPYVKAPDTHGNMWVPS
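Tdp1 1 nM final; 15 min RT w/ cpd; substrate 15 nM, 5 min; beads 10 ug/ml, 10 min; AlphaScreen read. Neg ctrl: no enzyme.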
TGFb SMAD3 inh: qHTS for Inhibitors of TGF-b | Potency, µM (titrated, usually from 46.1 µM), for the others: at the highest dose activity, negative = inhibition, actives largely listed as inhibitors | HepG2 CAGA-GFP TGF-b/SMAD3 reporter, GFP fluorescence, 18 h; TGF-beta stimulated, 500 pg/mL final | 410,000 tested, 1.2% active; note: potency is the fitted concentration of half-maximal effect; % is set by controls: 0 for no effect and ±100 for the full control effect; nearly all actives have a fitted effect of over 65% in size
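Inhibition of TGF-beta-driven CAGA-GFP reporter expression in HEPG2 cells is measured by cellular GFP fluorescence after 18 h stimulation with 500 pg/mL recombinant TGF-beta in 1% FBS medium at 37 degrees C.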
HepG2 tox: qHTS for Inhibitors of TGF-b: Cytotox Counterscreen; HepG2 CAGA-GFP viability, ATP luminescence, 18 h; Potency, µM (doses to about 46.1 µM), without a hit: at the highest dose activity change, negative = cytotoxicity, most hits filed as cytotoxic; 410,000 tested, 0.76% active; note: potency is the fitted concentration of half-maximal effect
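HepG2 CAGA-GFP cells (1000/well, DMEM with 1% FBS) received compound, then TGF-beta at 500 pg/mL final, and were incubated 18 hours at 37 degrees C. Viability was read by CellTiter-Glo luminescence. Media-only wells were set as complete cell-killing and DMSO as no toxicity.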
Numbers without * were called inactive; [ ] = dose if it differs, or a comment. Unless noted, calls come from the whole dose curve; as a rule, active = well fitted curve in the direction sought with a large enough effect; inconclusive = small, poorly fitted or top-dose-only effect, or another doubt; inactive = no such curve, though single readings can be large; an effect the other way counts as inactive or inconclusive.

`CC(C)Cc1nn2c(=O)cc(COC(=O)c3cccc(NC(=O)c4cccs4)c3)nc2s1` gave TDP1 cell CPT inconclusive, TDP1 cell noCPT 8.2µM*, TDP1 inh -6%, TGFb SMAD3 inh 0% and HepG2 tox 7%.
For O=C(Cn1cc(SCc2cccc(F)c2)c2ccccc21)N1CCOCC1 the results were TDP1 cell CPT inconclusive, TDP1 cell noCPT inconclusive, TDP1 inh 0%, TGFb SMAD3 inh -16% and HepG2 tox -38%.
Cc1cccc(N2C(=O)CSC23C(=O)N(CC(=O)NCc2ccccc2Cl)c2ccccc23)c1 (stereo unspecified) was read as TDP1 cell CPT inconclusive, TDP1 cell noCPT 21µM*, TDP1 inh 2%, TGFb SMAD3 inh -4% and HepG2 tox -26%.
Screening COc1ccc(CNCCC(c2ccccc2)c2ccc3c(c2)OCO3)cc1 (stereo unspecified) returned IL1B secr inh -87*, TDP1 cell CPT 5.8µM*, TDP1 cell noCPT 5.8µM*, TDP1 inh 10%, TGFb SMAD3 inh 22µM* and HepG2 tox -98%.
For CCc1ccc(NC(=O)CN(c2ccc(C)cc2)S(=O)(=O)c2cccs2)cc1 the results were TDP1 cell CPT -17%, TDP1 cell noCPT -19%, TDP1 inh -2%, TGFb SMAD3 inh 7% and HepG2 tox -22%.
Screening O=C(NCc1ccc(Cl)c(Cl)c1)c1cc(C2CCCCN2C(=O)CCc2ccccc2)on1 (stereo unspecified) returned IL1B secr inh -12, TDP1 cell CPT inconclusive, TDP1 cell noCPT inconclusive, TGFb SMAD3 inh -24% and HepG2 tox -27%.
`Cc1ccccc1CSc1cn(CC(=O)N2CCCCC2)c2ccccc12` gave TDP1 cell CPT 13µM*, TDP1 cell noCPT 16µM*, TDP1 inh 5%, TGFb SMAD3 inh -13% and HepG2 tox -41%.
O=C(CCc1cn(Cc2ccc(F)cc2)c2ccccc12)NCCc1ccc(Cl)cc1 was read as TDP1 cell CPT inconclusive, TDP1 cell noCPT 18µM*, TDP1 inh 3%, TGFb SMAD3 inh -27% and HepG2 tox -35%.
For CCOC(=O)C(NC(=O)c1ccccc1)(OCc1ccccc1)C(F)(F)F (stereo unspecified) the results were IL1B secr inh 5, TDP1 cell CPT -16%, TDP1 cell noCPT inconclusive, TDP1 inh 0%, TGFb SMAD3 inh 1% and HepG2 tox -10%.
For C=C1[C@@H](O)CN(Cc2ccc(OC)cc2)S1(=O)=O the results were TDP1 cell CPT inconclusive, TDP1 cell noCPT 18µM*, TGFb SMAD3 inh inconclusive and HepG2 tox -63%.
For CCOC(=O)c1ccc(NC(=O)CN(Cc2ccc(C)cc2)S(=O)(=O)c2ccc(C)cc2)cc1 the results were TDP1 cell CPT 13µM*, TDP1 cell noCPT 13µM*, TDP1 inh 3%[2.28 µM], TGFb SMAD3 inh -29% and HepG2 tox -28%.
`Cc1sc2ncn(CC(=O)N(CC(=O)NC3CCCC3)Cc3cccs3)c(=O)c2c1C` gave IL1B secr inh -7, TDP1 cell CPT inconclusive, TDP1 cell noCPT inconclusive, TDP1 inh 3%, TGFb SMAD3 inh -19% and HepG2 tox -2%.
COc1ccc2cc(-c3[nH]ncc3CN3CCCCO3)ccc2c1 was read as IL1B secr inh 7, TDP1 cell CPT inconclusive, TDP1 cell noCPT inconclusive, TDP1 inh 0%, TGFb SMAD3 inh -4% and HepG2 tox 0%.
For CCc1ccc(CNC(=O)c2ccc(CS(=O)(=O)Cc3ccccc3C)o2)cc1 the results were TDP1 cell CPT 21µM*, TDP1 cell noCPT 21µM*, TDP1 inh 8%, TGFb SMAD3 inh -18% and HepG2 tox -8%.
For COc1ccccc1Nc1ncc(C(=O)N2CCN(Cc3ccc(OC)c(OC)c3OC)CC2)c2ccccc12 the results were IL1B secr inh -73*, TDP1 cell CPT 18µM*, TDP1 cell noCPT inconclusive, TDP1 inh 0%, TGFb SMAD3 inh -11% and HepG2 tox -16%.
Screening CO/N=C(\C(=O)N[C@@H]1C(=O)N2C(C(=O)OCOC(=O)C(C)(C)C)=C(/C=C\c3scnc3C)CS[C@H]12)c1csc(N)n1 returned TDP1 cell CPT -8% and TDP1 cell noCPT -17%.
For O=Cc1ccc(I)cc1 the results were TDP1 cell CPT 1.6µM*, TDP1 cell noCPT 4µM*, TGFb SMAD3 inh 2% and HepG2 tox 11%.
`Cc1ccc(NC(=S)NC(=O)C2CCCC2)cc1C` gave IL1B secr inh 6, TDP1 cell CPT inconclusive, TDP1 cell noCPT inconclusive, TDP1 inh -6%, TGFb SMAD3 inh -27% and HepG2 tox -19%.
CCn1cc(CN2Cc3ccccc3OC(c3ccccc3OC)C2)c(C)n1 (stereo unspecified) was read as TDP1 cell CPT -8%[9.04 µM] and TDP1 cell noCPT inconclusive.
COc1ccc(Cl)cc1C(=O)Nc1ccccc1N1CCCCC1 was read as IL1B secr inh 33, TDP1 cell CPT 18µM*, TDP1 cell noCPT 29µM*, TGFb SMAD3 inh -17% and HepG2 tox -17%.
Screening CCOc1ccccc1NC(=O)Cn1c(=O)n(CC(=O)NCc2ccccc2Cl)c(=O)c2sccc21 returned TDP1 cell CPT 8.2µM*, TDP1 cell noCPT 9.2µM*, TDP1 inh 6%, TGFb SMAD3 inh -4% and HepG2 tox 3%.
Screening CC(C)CCn1c(=O)c2sccc2n2c(CCCC(=O)NCCc3ccccc3)nnc12 returned TDP1 cell CPT 15µM*, TDP1 cell noCPT 15µM*, TDP1 inh 3%, TGFb SMAD3 inh inconclusive and HepG2 tox -7%.
For CC(C)(C)[C@@H]1C=C(C(=O)O)[C@H](c2ccc(Cl)cc2)N1S(=O)(=O)c1ccccc1 the results were IL1B secr inh 45, TDP1 cell CPT -1%, TDP1 cell noCPT 8%, TDP1 inh 3%, TGFb SMAD3 inh -11% and HepG2 tox -5%.
`Oc1ccccc1-c1cc(-c2ccccc2)n[nH]1` gave IL1B secr inh 13, TDP1 cell CPT inconclusive, TDP1 cell noCPT inconclusive, TDP1 inh -1%, TGFb SMAD3 inh inconclusive and HepG2 tox -31%.
